Experimental data as given in PubChem BioAssay (Tox21).
Records with an inconclusive call do not appear. Activity calls are given as the source filed them. Unless noted, the call rests on the fitted dose curve; in most records, active means well fitted curve in the direction sought with a large enough effect in the repeat runs; inconclusive means weak or mixed curves; inactive means no such curve, though single readings can be large; an effect the other way counts as inactive or inconclusive.

Tests used:
[1] = target: Glucocorticoid receptor (Homo sapiens) (UniProt P04150); assay: qHTS assay to identify small molecule antagonists of the glucocorticoid receptor (GR) signaling pathway (AID 720692; active means well fitted inhibition curve with a large enough effect in the signal ratio in the repeat runs, not every such curve was filed as active; the % refers to the signal ratio)
Procedure, shortened: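 Inhibition of glucocorticoid signalling is measured in HeLa cells with a GRE-controlled beta-lactamase reporter; cells are co-treated with compound and 5 nM dexamethasone (final) for 18 h before FRET substrate readout.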

Aromatase (Homo sapiens) = Aromatase (Homo sapiens) (UniProt P11511); assay: qHTS assay to identify aromatase inhibitors (AID 743083); further: nearly all actives have a fitted effect of over 55% in size
[2] = target: Aryl hydrocarbon receptor (Homo sapiens) (UniProt P35869); assay: qHTS assay to identify small molecule that activate the aryl hydrocarbon receptor (AhR) signaling pathway (AID 743085);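 further: HG2L7.5c1 human HepG2 liver cells with stably integrated DRE-driven firefly reporter; nearly all actives have a fitted effect of over 15% in size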
Procedure, shortened: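 A multiplexed format paired cell viability (CellTiter-Fluor fluorescence) with AhR-dependent luciferase output (ONE-Glo luminescence) in the same wells of HepG2 DRE-luc cells after 24 h compound exposure at 37C.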

[3] = qHTS assay to identify small molecule agonists of the estrogen related receptor signaling pathway with the pleiotropic PPARgamma coactivator (PGC) from Tox21 10K library (AID 1224842); further: nearly all actives have a fitted effect of over 15% in size
Procedure, shortened: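 PGC/ERR reporter cells (NTP line) were seeded 2,000 per well, rested 6 h at 37 C/5% CO2, then pin-dosed with compounds in DMSO for 18 h at 37 C; luciferase read by One-Glo luminescence after 30 min at room temperature.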

[4] = qHTS assay to identify small molecule agonists of H2AX (AID 1224845; active means well fitted activation curve with a large enough effect in the signal ratio in the repeat runs, not every such curve was filed as active; the % refers to the signal ratio)
Procedure, shortened: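 Wild-type CHO-K1 cells plated overnight, then exposed 3 hr at 37C to compounds at 15 concentrations (0.76% DMSO). Lysed, then HTRF anti-pH2AX(S139)-cryptate/anti-H2AX-d2 detection after 24 hr at room temperature; emissions 665 and 620 nm.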

[5] = qHTS assay to identify small molecule agonists of the estrogen related receptor (ERR) signaling pathway from Tox21 library (AID 1224849; calls by dose curve; further: nearly all actives have a fitted effect of over 15% in size); settings: ERR reporter cell line, ONE-Glo luciferase, 18 h; at 92.4 µM (top of the series) unless noted
Procedure, shortened: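 Screening used an NTP-provided ERR luciferase cell line. Compounds in DMSO were added 6 h after seeding and left 18 h at 37 C before a 30 min ONE-Glo step and luminescence reading.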

[6] = Caspase-3/7 induction in HepG2 cells by small molecules, qHTS assay (AID 1346978); further: nearly all actives have a fitted effect of over 15% in size
Procedure, shortened: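 Wild-type HepG2 cells (2,000/well) were settled 5 h at 37 C, 5% CO2, then exposed to compounds in DMSO for 17 h. Caspase-3/7 activity was read by luminescence 30 min after adding Caspase-Glo 3/7 reagent at room temperature.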

[7] = target: Acetylcholinesterase (Homo sapiens) (UniProt P22303); assay: Acetylcholinesterase (AChE) small molecule antagonists: colormetric cell-based qHTS assay (AID 1347395; calls by dose curve; further: nearly all actives have a fitted effect of over 30% in size)
Procedure, shortened: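 Homogeneous whole-cell format. SH-SY5Y cells seeded overnight, dosed with compound (30 min, 37 C, 5% CO2), then given DTNB/acetylthiocholine cocktail for 90 min at 37 C; colorimetric signal.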

[8] = target: Acetylcholinesterase (Homo sapiens) (UniProt P22303); assay: Acetylcholinesterase (AChE) small molecule antagonists: enzyme-based qHTS assay (AID 1347397; calls by dose curve; further: nearly all actives have a fitted effect of over 55% in size); settings: Potency: AChE enzyme activity inhibition; outcome: AChE enzyme activity inhibition
Procedure, shortened: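 Recombinant human AChE, dispensed at 50 mU/mL, was preincubated with Tox21 10K compounds or DMSO vehicle for 30 min at room temperature. DTNB plus acetylthiocholine was then added, and thiocholine was measured colorimetrically after a further 10 min.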

[9] = target: Acetylcholinesterase (Homo sapiens) (UniProt P22303); assay: Acetylcholinesterase (AChE) small molecule antagonists: fluorescence cell-based qHTS assay (AID 1347398; calls by dose curve; further: nearly all actives have a fitted effect of over 50% in size); settings: Potency: AChE activity; outcome: AChE activity
Procedure, shortened: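 Human SH-SY5Y cells were plated overnight at 37 C, exposed to compound for 30 min at 37 C, 5% CO2, then given acetylthiocholine plus Thiolite Green for 40 min at room temperature; thiocholine fluorescence (Ex/Em 490/520 nm) reports endogenous AChE activity.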

[10] = target: Acetylcholinesterase (Homo sapiens) (UniProt P22303); assay: Acetylcholinesterase (AChE) small molecule antagonists: enzyme-based qHTS assay with human liver microsomes (AID 1347399; calls by dose curve; further: nearly all actives have a fitted effect of over 60% in size); settings: Potency: qHTS inhibition; outcome: qHTS inhibition
Procedure, shortened: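 Recombinant human AChE (50 mU/mL in the enzyme mix) and human liver microsomes (0.25 mg/mL final) were preincubated with compound and NADPH (0.25 mg/mL final) for 30 min at 37 C. Acetylthiocholine/DTNB was then added; thiocholine was read colorimetrically after 10 min at room temperature.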

[11] = qHTS assay to test for compound auto fluorescence at 590 nm (red) in HepG2 cells (AID 720674)
Procedure, shortened: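 Compound auto-fluorescence is scored relative to Rose Bengal sodium, measured at 540/590 nm in live HepG2 cultures after 1 hr compound contact (37 C, 5% CO2).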

[12] = qHTS assay to test for compound auto fluorescence at 590 nm (red) in HEK293 cells (AID 720679)
Procedure, shortened: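 Autofluorescence equivalency to Rose Bengal sodium, 540/590nm, in HEK293 cells exposed overnight to 23 nL compound per well.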

[13] = qHTS assay to test for compound auto fluorescence at 460 nm (blue) in HEK293 cell free culture (AID 720681)
Procedure, shortened: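 Test compounds were pinned into cell-free culture medium (DMEM with 10% FBS) and fluorescence was read directly at Ex/Em 405/460 nm. Signals were expressed as fluorescence equivalents of triamterene, with DMSO vehicle as control.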

[14] = qHTS assay to test for compound auto fluorescence at 535 nm (green) in HEK293 cell free culture (AID 720682)
Procedure, shortened: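 DMEM + 10% FBS, cell-free; cpd or DMSO pinned in; Ex485/Em535 read; output as fluorescein-equivalent signal.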

[15] = qHTS assay to test for compound auto fluorescence at 590 nm (red) in HEK293 cell free culture (AID 720683)
Procedure, shortened: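 Tox21 10K library compounds were pinned into cell-free DMEM with 10% FBS and fluorescence was read at excitation 540 nm. Activity is expressed as Rose Bengal sodium equivalency.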

[16] = qHTS assay to test for compound auto fluorescence at 590 nm (red) in HepG2 cell free culture (AID 720684)
Procedure, shortened: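 Red fluorescence (540 nm excitation, 590 nm emission) was measured after compound transfer into cell-free MEM supplemented with 10% FBS. Values are equivalencies against Rose Bengal sodium.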

[17] = qHTS assay to test for compound auto fluorescence at 460 nm (blue) in HepG2 cell free culture (AID 720685)
Procedure, shortened: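 Compound (23 nL) or DMSO pinned into cell-free MEM with 10% FBS; blue fluorescence read at 405/460 nm excitation/emission, expressed as auto-fluorescence equivalency to triamterene.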

[18] = qHTS assay to test for compound auto fluorescence at 535 nm (green) in HepG2 cell free culture (AID 720686)
[19] = qHTS assay to test for compound auto fluorescence at 460 nm (blue) in HepG2 cells (AID 720687)
Procedure, shortened: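 Cells (2,000/well in MEM with 10% FBS) attached overnight at 37 C, then were exposed to compound or DMSO for 1 hr at 37 C, 5% CO2. Fluorescence read at Ex/Em 405/460 nm, expressed as triamterene-equivalent signal.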

[20] = tested on: thyroid hormone receptor (rat, GH3 cells); assay: qHTS assay to identify small molecule agonists of the thyroid receptor (TR) signaling pathway (AID 743066; calls by dose curve)
[21] = target: Luciferin 4-monooxygenase (Photinus pyralis) (UniProt P08659); assay: qHTS assay to identify small molecule inhibitors of firefly luciferase (AID 1224835); further: nearly all actives have a fitted effect of over 25% in size
Procedure, shortened: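 Quantitative HTS format; KM concentrations of both substrates. Purified P. pyralis FLuc activity quantified from luminescence images.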

[22] = qHTS RealTime-Glo MT Cell Viability Assay in HEK293 cells - 0 hour (AID 1224880); further: top concentration of the series differs between compounds; nearly all actives have a fitted effect of over 45% in size
Procedure, shortened: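 Viable HEK293 cells reduce a cell-permeant prosubstrate; the product diffuses out and is consumed by NanoLuc in the medium to give light. Compounds went in after a 5 h incubation and plates were read over the treatment course.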

[23] = qHTS assay to identify small molecule antagonists of the sonic hedgehog signaling (Shh) pathway (AID 1259369; calls by dose curve; further: nearly all actives have a fitted effect of over 45% in size)
Procedure, shortened: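 For antagonist detection, the reporter line received test compounds together with conditioned medium, incubated 24hr at 37 C, 5% CO2, then luminescence was recorded following 30min room-temperature luciferase reagent incubation.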

[24] = qHTS assay to identify small molecule antagonists of the progesterone receptor (PR) signaling pathway - cell viability counter screen (AID 1346798); further: nearly all actives have a fitted effect of over 50% in size
Procedure, shortened: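 CellTiter-Glo luminescence; PR-UAS-bla HEK293T, 3,000 cells/well; compound + R5020, 16 hr, 37C/5% CO2; 30 min RT before read.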

[25] = qHTS assay to identify small molecule antagonists of the estrogen related receptor (ERR) signaling pathway (AID 1224819;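 further: luminescence from an ERR-driven luciferase reporter measured with One-Glo reagent; nearly all actives have a fitted effect of over 50% in size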)
Procedure, shortened: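 Luminescence readout (One-Glo, 30 min, RT) of ERR cell line after 18 h compound exposure at 37 C; cells seeded 2,000/well, pre-incubated 6 h, compounds pinned from DMSO stocks.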

[26] = qHTS assay to identify small molecule agonists of the estrogen related receptor signaling pathway with the pleiotropic PPARgamma coactivator (PGC) (AID 1224823)
Procedure, shortened: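 Cell-based luciferase assay in the NTP-supplied PGC/ERR line, 2,000 cells/well; 18 h compound exposure at 37 C, luminescence after One-Glo.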

[27] = qHTS assay for small molecule agonists of the p53 signaling pathway (AID 651631; calls by dose curve; further: nearly all actives have a fitted effect of over 15% in size)
Procedure, shortened: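 Testing took place in human colorectal HCT-116 cells with stable p53RE-driven beta-lactamase. After 16 h of compound exposure at 37 °C, a FRET substrate was added and fluorescence recorded 2 h later.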
On the % scale 0 is the no-effect control and ±100 the full control effect.

Acetylcholinesterase (Homo sapiens), sequence (P22303 whole entry, looked up): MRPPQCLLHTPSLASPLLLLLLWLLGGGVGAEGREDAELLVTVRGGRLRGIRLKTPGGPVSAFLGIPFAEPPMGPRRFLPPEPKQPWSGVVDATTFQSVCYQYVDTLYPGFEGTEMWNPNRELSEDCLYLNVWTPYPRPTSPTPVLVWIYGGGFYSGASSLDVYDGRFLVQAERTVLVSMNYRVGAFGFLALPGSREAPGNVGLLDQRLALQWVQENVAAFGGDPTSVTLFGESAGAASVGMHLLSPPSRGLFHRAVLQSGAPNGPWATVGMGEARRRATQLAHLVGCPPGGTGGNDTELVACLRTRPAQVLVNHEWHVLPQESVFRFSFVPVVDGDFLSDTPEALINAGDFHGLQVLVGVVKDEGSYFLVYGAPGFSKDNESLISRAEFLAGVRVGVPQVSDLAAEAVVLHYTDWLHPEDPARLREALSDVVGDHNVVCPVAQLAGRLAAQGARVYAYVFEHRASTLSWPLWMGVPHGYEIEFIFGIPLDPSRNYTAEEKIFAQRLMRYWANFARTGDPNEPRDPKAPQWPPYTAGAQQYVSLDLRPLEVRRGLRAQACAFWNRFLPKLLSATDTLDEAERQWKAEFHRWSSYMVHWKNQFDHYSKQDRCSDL
Aryl hydrocarbon receptor (Homo sapiens), sequence (P35869 whole entry, looked up): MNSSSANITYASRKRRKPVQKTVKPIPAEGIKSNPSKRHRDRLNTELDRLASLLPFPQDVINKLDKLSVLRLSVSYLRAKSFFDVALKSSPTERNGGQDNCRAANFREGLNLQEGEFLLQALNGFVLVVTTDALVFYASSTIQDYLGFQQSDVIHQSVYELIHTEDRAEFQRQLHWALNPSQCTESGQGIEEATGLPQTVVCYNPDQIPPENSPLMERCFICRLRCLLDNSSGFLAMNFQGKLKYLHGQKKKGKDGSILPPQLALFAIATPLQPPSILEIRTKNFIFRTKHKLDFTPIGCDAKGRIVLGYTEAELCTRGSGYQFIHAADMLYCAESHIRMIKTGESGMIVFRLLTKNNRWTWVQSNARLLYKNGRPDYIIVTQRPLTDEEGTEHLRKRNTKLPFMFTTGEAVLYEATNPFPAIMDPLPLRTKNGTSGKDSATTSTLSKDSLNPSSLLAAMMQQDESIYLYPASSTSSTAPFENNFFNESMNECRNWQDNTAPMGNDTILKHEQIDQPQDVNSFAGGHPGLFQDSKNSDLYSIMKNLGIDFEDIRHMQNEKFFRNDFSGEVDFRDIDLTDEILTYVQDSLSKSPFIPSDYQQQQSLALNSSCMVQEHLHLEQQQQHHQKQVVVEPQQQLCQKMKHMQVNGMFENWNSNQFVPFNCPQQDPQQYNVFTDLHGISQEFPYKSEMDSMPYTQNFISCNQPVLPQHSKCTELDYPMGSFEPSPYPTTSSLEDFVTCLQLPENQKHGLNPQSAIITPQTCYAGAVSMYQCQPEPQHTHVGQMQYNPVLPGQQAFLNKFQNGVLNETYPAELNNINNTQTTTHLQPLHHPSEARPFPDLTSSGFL
Aromatase (Homo sapiens), sequence (P11511 whole entry, looked up): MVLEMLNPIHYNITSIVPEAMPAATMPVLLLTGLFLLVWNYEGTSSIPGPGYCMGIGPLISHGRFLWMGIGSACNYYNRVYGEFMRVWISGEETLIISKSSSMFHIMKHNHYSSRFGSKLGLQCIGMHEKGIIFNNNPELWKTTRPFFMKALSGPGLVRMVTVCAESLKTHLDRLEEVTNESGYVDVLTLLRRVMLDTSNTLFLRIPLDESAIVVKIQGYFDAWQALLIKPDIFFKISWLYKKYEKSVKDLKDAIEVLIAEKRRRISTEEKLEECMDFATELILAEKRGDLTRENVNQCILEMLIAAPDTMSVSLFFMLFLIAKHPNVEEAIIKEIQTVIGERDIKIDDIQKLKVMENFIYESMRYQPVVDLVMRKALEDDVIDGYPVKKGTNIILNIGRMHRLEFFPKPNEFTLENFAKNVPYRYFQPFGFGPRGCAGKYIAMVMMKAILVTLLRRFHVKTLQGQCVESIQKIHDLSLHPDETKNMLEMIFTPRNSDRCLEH
Luciferin 4-monooxygenase (Photinus pyralis), sequence (P08659 whole entry, looked up): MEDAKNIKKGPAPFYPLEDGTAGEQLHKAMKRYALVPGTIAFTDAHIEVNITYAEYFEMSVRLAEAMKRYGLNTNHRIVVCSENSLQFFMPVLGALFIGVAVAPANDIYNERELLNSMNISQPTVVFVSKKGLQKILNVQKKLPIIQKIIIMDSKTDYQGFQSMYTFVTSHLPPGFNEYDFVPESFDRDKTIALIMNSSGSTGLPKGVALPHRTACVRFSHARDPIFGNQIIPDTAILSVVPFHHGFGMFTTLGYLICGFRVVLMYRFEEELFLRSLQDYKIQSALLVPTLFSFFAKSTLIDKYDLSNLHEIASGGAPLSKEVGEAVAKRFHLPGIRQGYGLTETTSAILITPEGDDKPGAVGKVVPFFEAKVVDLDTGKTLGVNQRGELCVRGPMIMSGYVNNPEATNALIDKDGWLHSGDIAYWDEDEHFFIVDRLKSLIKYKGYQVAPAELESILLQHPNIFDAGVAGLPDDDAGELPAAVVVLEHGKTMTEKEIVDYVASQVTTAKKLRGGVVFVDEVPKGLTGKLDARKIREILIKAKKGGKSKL
Glucocorticoid receptor (Homo sapiens), sequence (P04150 whole entry, looked up): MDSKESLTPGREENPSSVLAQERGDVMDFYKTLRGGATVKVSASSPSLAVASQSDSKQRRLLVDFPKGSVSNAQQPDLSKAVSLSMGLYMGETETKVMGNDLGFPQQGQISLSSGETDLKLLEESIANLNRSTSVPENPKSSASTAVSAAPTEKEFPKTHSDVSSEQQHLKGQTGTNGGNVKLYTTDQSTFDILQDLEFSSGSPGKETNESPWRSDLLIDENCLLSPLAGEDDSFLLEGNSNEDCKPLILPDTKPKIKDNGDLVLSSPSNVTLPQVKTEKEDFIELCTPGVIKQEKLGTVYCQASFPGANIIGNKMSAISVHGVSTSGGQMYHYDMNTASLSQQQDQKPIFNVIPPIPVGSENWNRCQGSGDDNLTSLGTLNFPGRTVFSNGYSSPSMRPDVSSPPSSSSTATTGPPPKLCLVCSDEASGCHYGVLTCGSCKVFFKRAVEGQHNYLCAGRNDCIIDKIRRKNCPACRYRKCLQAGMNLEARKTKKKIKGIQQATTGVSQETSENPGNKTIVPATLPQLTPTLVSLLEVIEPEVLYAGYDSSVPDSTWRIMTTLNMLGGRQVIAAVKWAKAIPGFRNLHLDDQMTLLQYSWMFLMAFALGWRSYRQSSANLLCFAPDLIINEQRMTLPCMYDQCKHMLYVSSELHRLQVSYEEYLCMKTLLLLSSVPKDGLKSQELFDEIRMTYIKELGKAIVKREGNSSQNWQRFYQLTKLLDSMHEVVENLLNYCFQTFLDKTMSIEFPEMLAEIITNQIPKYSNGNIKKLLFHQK

Cc1cccc(C)c1
inactive: Potency [1] | Potency (Aromatase (Homo sapiens)) | Potency [2] | Potency [3] | Potency [4] | activity change, positive = activation [5] 1.06% | Potency [6] | Potency [7] | Potency [8] | Potency [9] | Potency [10]

c1ccc2c(c1)ccc1ncccc12
inactive: Potency (Aromatase (Homo sapiens)) | Potency [2] | activity change, positive = activation [5] -4.48% | Potency [6] | Potency [7] | Potency [8] | Potency [9] | Potency [10]

Cc1ccc(O)cc1C
inactive: outcome [11] | outcome [12] | Potency [13] | Potency [14] | outcome [15] | outcome [16] | Potency [17] | Potency [18] | Potency [19] | Potency [20] | Potency (Aromatase (Homo sapiens)) | Potency [21] | outcome [22] | Potency [23] | Potency [24]

CCn1cnc2c(Nc3cccc(Cl)c3)nc(N[C@@H]3CCCC[C@@H]3N)nc21
inactive: Potency [25] | Potency [26]

Cc1ccc([N+](=O)[O-])c(C)c1
inactive: Potency [27] | Potency (Aromatase (Homo sapiens)) | Potency [2] | activity change, positive = activation [5] -82.5% | Potency [7] | Potency [8] | Potency [9] | Potency [10]
